Screens deposited in PubChem by several laboratories.
Only some compounds are listed: those with a hit (about 3.9% of all), similar ones and a draw of the others.
BoNT F protease: inhibitors of Botulinum neurotoxin F light chain protease | Multiplex microsphere protease cleavage assay, flow cytometry | inhibition, % at 10 µM | hit rate 0.22% among 360,000 | AID 588497; in the data active = inhibition above about 35%, passing the limit was not always enough; inconclusive = no clear call, values can overlap the other calls
BoNT-A LC inh2: BoNT A light chain protease inhibition | multiplex microsphere protease substrate cleavage, flow cytometry | inhibition, % at 10 µM | hit rate 0.17% among 360,000 | AID 588499
Autofluor counter: flagged as autofluorescent in microsphere protease counterscreen; compound autofluorescence counterscreen, microsphere flow cytometry; stronger effect = higher value; fluorescence intensity (no concentration beside the values); hit rate 3.1% among 360,000; in the data active = fluorescence intensity above about 16000; inconclusive = no clear call, values can overlap the other calls
Vc quorum ag: quorum light induction in luxS cqsA deficient V. cholerae; hit rate 0.16% among 350,000; V. cholerae BH1578 lux reporter, luminescence, 6 h; activation, % at 18.7 µM; in the data active = activation mostly above about 9.7%, no sharp cut-off; inconclusive = no clear call, values can overlap the other calls; inactive = mostly below about 3.7%
MazEF act: increases E. coli MazEF RNase cleavage of RNA | FAM/BHQ RNA-DNA oligo cleavage fluorescence, 5 h | activation, % at 20 µM | hit rate 0.32% among 350,000; in the data active = activation above about 50%
Anthrax LF prot: inhibitors of Bacillus anthracis lethal factor protease. P15917. multiplex microsphere protease cleavage assay, LF. inhibition, % at 10 µM. hit rate 0.12% among 360,000. AID 588501
BoNT-A LC CP1: blocks botulinum neurotoxin A light chain protease; shares compounds with BoNT F protease; inhibition, % at 10 µM; multiplex microsphere protease assay, flow cytometry; hit rate 3% among 720; in the data active = inhibition above about 32%
BoNT-F LC CP1: blocks botulinum neurotoxin F light chain protease; shares compounds with BoNT F protease; multiplex microsphere protease cleavage assay, flow cytometry; inhibition, % at 10 µM; 720 tested, under 10 active; call rule not given here
Anthrax LF CP1: blocks anthrax lethal factor protease; shares compounds with BoNT F protease; multiplex microsphere protease cleavage assay, LF; inhibition, % at 10 µM; 720 tested, under 10 active; call rule not given here
A number is an active result; i = inactive; ? = inconclusive; nt = not tested or not shown. Cut-off read from the data, not from the text of the source, unless noted: active = inhibition above about 30%; inconclusive = no clear call, values can overlap the other calls; inactive = below that.

SMILES | BoNT F protease | BoNT-A LC inh2 | Autofluor counter | Vc quorum ag | MazEF act | Anthrax LF prot | BoNT-A LC CP1 | BoNT-F LC CP1 | Anthrax LF CP1
Cc1cc(C)n2c(NC3CCCCC3)c(-c3cccnc3)nc2n1 | i | i | i | nt | nt | i | nt | nt | nt
Cc1cccc(C(C)C)c1NC(=O)C1CN(S(=O)(=O)c2ccccc2)CCN1S(=O)(=O)c1ccccc1 (centres undefined) | i | 38.4 | i | i | i | 37.3 | i | i | i
Cc1nc2ccc(NC(=O)COc3cccc(F)c3)cc2s1 | 38.4 | i | i | i | i | i | i | i | i
CCC(C)(C(=O)NC1CCCCC1)N(C(=O)CNC(C)=O)c1c(C)n(C)n(-c2ccccc2)c1=O (centres undefined) | i | i | i | i | i | i | nt | nt | nt
Cc1ccc(C(=O)Nc2ccccc2C(=O)O)cc1S(=O)(=O)Nc1ccccc1 | nt | nt | nt | i | i | nt | i | i | i
NS(=O)(=O)c1ccc(CNC(=O)c2ccccc2SCC(=O)N2CCCC2)cc1 | i | i | ? | i | i | ? | nt | nt | nt
CC(C)OC(=O)CSc1nnc(-c2ccc(C(C)(C)C)cc2)n1N | i | i | ? | i | i | i | nt | nt | nt
Cc1[nH]c(=O)[nH]c(=O)c1S(=O)(=O)Nc1ccc(F)c(Cl)c1 | i | i | i | i | i | 32.7 | i | i | i
O=c1c2ccccc2nc(-c2ccc(-c3ccccc3)cc2)n1-c1ccncc1 | i | i | i | i | i | i | nt | nt | nt
COc1ccc(N(C(=O)c2snc(C(N)=O)c2N)C(C(=O)NCC2CCCO2)c2ccc3ncccc3c2)cc1OC (centres undefined) | 38.4 | i | i | i | i | i | i | i | i
O=C(NCCN1CCOCC1)C1CCCN(S(=O)(=O)c2ccc(F)cc2)C1 (centres undefined) | i | i | i | i | i | i | nt | nt | nt
Cc1ccc(CSc2nc3ccncc3[nH]2)cc1 | i | i | i | i | i | i | nt | nt | nt
O=C(O)c1ccc(NS(=O)(=O)c2cccc(C(=O)Nc3ccc(Br)cc3)c2)cc1 | ? | i | i | i | i | 30.7 | i | i | i
CC(=O)Nc1ccc(NC(=O)CSc2nnc(N)n2-c2ccccc2)cc1 | 39 | i | i | i | i | i | i | i | i
Cc1cc(C)c2[nH]c(=O)c(CN(Cc3cccs3)C(=S)NCC3CCCO3)cc2c1 (centres undefined) | i | i | i | i | i | i | nt | nt | nt
COc1ccccc1NC(=O)c1sc2nc(Cc3ccccc3)cc(C(F)(F)F)c2c1N | i | 30.2 | i | i | i | i | i | i | i
O=S(=O)(NCc1cccs1)c1ccccc1Cl | i | i | i | i | i | i | nt | nt | nt
O=C(c1cccc([N+](=O)[O-])c1)N1CCN(c2n[nH]c(=O)[nH]c2=O)CC1 | i | i | i | i | i | i | nt | nt | nt
CCOC(=O)c1ccc(CC(=O)c2ccc(O)c(O)c2O)o1 | i | i | i | i | i | i | nt | nt | nt
C=CCN(C(=O)c1csnn1)C(C(=O)NC(C)(C)C)c1ccncc1 (centres undefined) | i | i | i | i | i | i | nt | nt | nt
Cc1nc2ccc([N+](=O)[O-])cc2c(=O)n1Cc1cccc(F)c1 | 85 | i | i | i | i | 60 | i | i | i
CN1CC=C2C(C#N)=C(N)C(C#N)(C#N)[C@H](c3ccoc3)[C@H]2C1 | i | i | i | i | i | i | nt | nt | nt
Cc1cc(C)nc(NS(=O)(=O)c2ccc(NC(=O)c3ccc4c(c3)OCCO4)cc2)n1 | 36 | i | i | i | i | i | i | i | i
CCc1nc2c(OCc3ccccc3C(=O)OC)cccn2c1N(C)C(=O)c1cccc(OC)c1 | i | i | i | i | nt | i | nt | nt | nt
CCOc1cc(CNCCc2ccccc2F)ccc1OC | 83 | i | i | i | i | i | i | i | i
SMILES | BoNT F protease | BoNT-A LC inh2 | Autofluor counter | Vc quorum ag | MazEF act | Anthrax LF prot | BoNT-A LC CP1 | BoNT-F LC CP1 | Anthrax LF CP1
O=C(Nc1cnn(Cc2ccc(F)cc2)c1)c1cc2nc(-c3ccco3)cc(C(F)(F)F)n2n1 | i | i | i | i | i | i | i | i | i
Cc1cnc(NC(=O)c2ccc(-c3nc4ccccc4s3)o2)s1 | i | 34 | i | i | i | i | i | i | i
COc1ccc(C2CC(c3ccc(F)cc3)n3nc(NC(=O)c4ccco4)nc3N2)cc1 (centres undefined) | i | i | i | i | i | i | i | i | i
Cc1nnc(SCC(=O)NC(C)(C)C)n1C1CCCCC1 | 40.2 | i | i | i | i | i | i | i | i
CCCC(CCC)c1nc2ccncc2[nH]1 | 41 | i | i | i | i | i | i | i | i
O=C(CCS(=O)(=O)c1ccc(Cl)cc1)Nc1nc(-c2cccnc2)cs1 | i | 51.4 | i | i | i | i | i | i | i
CC1(c2ccccc2)NC(=O)N(CC(=O)N(CC(=O)Nc2ccccc2C(F)(F)F)Cc2ccco2)C1=O (centres undefined) | i | i | ? | i | i | ? | nt | nt | nt
CNC(=O)OCc1ncn(-c2ccccc2)c1COC(=O)NC | i | i | i | nt | nt | i | nt | nt | nt
Cc1ccc(NC(=O)CC2(CC(=O)O)CCCC2)cc1 | i | i | i | i | i | i | nt | nt | nt
COc1ccc(CNC(=O)c2cccc(NC(=O)c3ccccc3)c2)cc1 | 40.2 | i | i | i | i | i | i | i | i
CCN(CC)c1ccc(C(=O)NC(=S)N2CCN(Cc3ccc4c(c3)OCO4)CC2)cc1 | 51.4 | i | 22907 | i | i | i | i | i | i
Cc1cccc(NC(=O)c2cccc(S(=O)(=O)Nc3ccccc3C(=O)O)c2)c1 | i | i | i | i | i | i | i | i | i
CCN(Cc1ccccc1)S(=O)(=O)c1c(C)[nH]c(C)c1C(=O)N1CCCC1 | i | i | i | i | i | i | nt | nt | nt
O=c1[nH]c(NCCO)nc2c1C1(CCCCC1)Cc1ccccc1-2 | i | i | i | i | i | i | nt | nt | nt
COc1ccccc1CN1CCNC(=O)C1CC(=O)NCc1c(C)n[nH]c1C (centres undefined) | 41.1 | i | i | i | i | i | i | i | i
CCOc1ccccc1C(=O)N/N=C/c1coc2ccc(C)cc2c1=O | i | i | i | i | i | i | nt | nt | nt
COCCNC(=O)c1ccc(CS(=O)(=O)c2cccc(C(F)(F)F)c2)o1 | i | i | i | i | i | i | nt | nt | nt
Cc1ccc2cc(C#N)c(N3CCN(C(=O)c4cccs4)CC3)nc2c1 | 40 | i | i | i | i | i | i | i | i
COc1ccc2[nH]c(=O)c(CN(C(=O)c3ccncc3)C(C)C)cc2c1 | i | i | i | i | i | i | nt | nt | nt
CN(C)c1ccc(C=Nc2ccc(N(C)C)cc2)cc1 | i | i | i | i | i | i | nt | nt | nt
OC(CNC1Cc2ccccc2C1)c1ccccc1 (centres undefined) | 36 | i | i | i | i | i | i | i | i
COc1ccc(NC(=O)N(C)C[C@H]2Oc3c(NC(=O)Cc4ccccc4)cccc3C(=O)N([C@H](C)CO)C[C@@H]2C)cc1 | i | i | i | i | i | i | nt | nt | nt
